Screens: PubChem BioAssay, National Center for Advancing Translational Sciences (NCATS)
Compounds with a hit are over-represented: about 2.4% of the library has one in this group of screens.
D2 ag-1 = Beta-Arrestin HTS for Positive Allosteric Modulators of the Human D2 Dopamine Receptor: Agonists; D(2) dopamine receptor (Homo sapiens), P14416; DiscoveRx PathHunter D2 beta-arrestin, luminescence, 90 min; 100% = 57 uM dopamine signal; activation, % (test concentration not listed); hit rate 0.084% among 360,000; AID 624465, 2012; in the data active = activation above about 40%; inconclusive = between about 15% and that limit
Target sequence (P14416 whole entry, looked up): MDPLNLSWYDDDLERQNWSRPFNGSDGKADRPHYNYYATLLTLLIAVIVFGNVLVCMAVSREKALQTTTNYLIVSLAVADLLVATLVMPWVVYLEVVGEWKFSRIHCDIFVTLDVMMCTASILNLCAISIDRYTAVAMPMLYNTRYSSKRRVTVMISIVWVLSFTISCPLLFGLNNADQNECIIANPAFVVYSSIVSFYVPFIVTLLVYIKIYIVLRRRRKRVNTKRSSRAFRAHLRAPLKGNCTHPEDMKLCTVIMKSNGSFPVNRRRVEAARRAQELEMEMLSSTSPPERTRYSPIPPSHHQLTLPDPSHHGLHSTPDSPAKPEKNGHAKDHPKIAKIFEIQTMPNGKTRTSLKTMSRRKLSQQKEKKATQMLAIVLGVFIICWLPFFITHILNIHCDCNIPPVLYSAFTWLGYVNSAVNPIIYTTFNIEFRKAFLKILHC
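DiscoveRx PathHunter D2 beta-arrestin cells (2,100/well) attached overnight, then compound-stimulated 90 min at 37 C in HBSS/10 mM HEPES/0.1% Tween-20 buffer; beta-galactosidase complementation read by luminescence after 1 h at ambient temperature. Dopamine 57 uM final (EC100) as control.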
D2 ag-2 = HTS Assay for Allosteric Agonists of the Human D2 Dopamine Receptor: Primary Screen for Agonists | D(2) dopamine receptor (Homo sapiens), P14416 | HEK293 T-REx D2 cells, calcium flux agonist mode | activation, % at 2 µM | hit rate 0.53% among 340,000;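 active = activation over 3 SD above normal in the single-dose calcium agonist read, cut at about 30% in these data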; also: 0% is about no effect
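Tetracycline-induced HEK293 T-REx cells with force-coupled D2 receptor, plated overnight at 30 C, loaded with no-wash calcium dye. After a 10 s baseline, compound was pin-added and calcium flux read kinetically for 180 s; calcium rises flagged agonists.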
D2 PAM-1 = Beta-Arrestin HTS for Positive Allosteric Modulators of the Human D2 Dopamine Receptor: Potentiators | D(2) dopamine receptor (Homo sapiens), P14416 | DiscoveRx D2 beta-arrestin cells, luminescence, 90 min; 100% = 57 uM dopamine signal | potentiation, % (test concentration not listed) | hit rate 0.23% among 360,000; in the data active = potentiation above about 50%; inconclusive = mostly about 30% to 49%
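PathHunter D2 cells, attached overnight at 37 deg C, received compound in DMSO plus dopamine at EC20 (50 nM final) for 90 min at 37 deg C. Beta-arrestin recruitment was read as luminescence after 1 h with detection reagent at ambient temperature.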
D2 PAM-2 = HTS Assay for Positive Allosteric Modulators of the Human D2 Dopamine Receptor: Primary Screen for Potentiators. D(2) dopamine receptor (Homo sapiens), P14416. HEK293 T-REx D2, calcium flux, EC20 dopamine potentiation. potentiation, % at 10 µM. hit rate 0.34% among 340,000. AID 485347, 2010;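 active = potentiation over 3 SD above the plate norm, cut at about 30% in these data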; also: 0% is about no effect
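Tetracycline-induced Hek293 Trex D2 cells, force-coupled to calcium, loaded with no-wash calcium dye. Compound added with 180 s kinetic read for agonism, then EC20 dopamine and a further 180 s read for potentiation.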
D2 antagonist = HTS Assay for Allosteric Antagonists of the Human D2 Dopamine Receptor: Primary Screen for Antagonists; D(2) dopamine receptor (Homo sapiens), P14416; AID 485344, 2010; HEK293 TREx D2 cells, calcium flux, dopamine EC80; inhibition, % at 10 µM; hit rate 2% among 340,000; in the data active = inhibition above about 30%; inactive = below that, where a call was filed; also: 0% is about no effect
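Read-out: kinetic calcium fluorescence (1 cycle/s) in inducible HEK293 T-REx D2 cells after an EC80 dopamine addition that followed 180 s compound preincubation. Loss of the dopamine response indicates antagonism.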
D3 arrestin ag = qHTS of D3 Dopamine Receptor Agonist: D3 Dopamine Receptor B-arrestin Agonist Confirmatory Assay. shares compounds with D2 ag-2. DiscoveRx D3 beta-arrestin cells, luminescence, 90 min. Potency, µM (highest dose often 76.9 µM), inactives show top-dose activation, actives largely listed as activators. hit rate 4% among 2,300. AID 720506, 2013;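 also: potency is read from the fitted curve at half-maximal effect; 100% = dopamine control response; nearly all actives have a fitted effect of over 70% in size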
D2 ag-3 = qHTS of D3 Dopamine Receptor Agonist: D2 Dopamine Receptor B-arrestin Agonist Counterscreen; hit rate 5.9% among 2,300; AID 720507, 2013; Potency, µM (titrated, usually from 76.9 µM), for inactives: at the highest dose activation, most hits filed as activators; shares compounds with D2 ag-2; DiscoveRx PathHunter D2 beta-arrestin, luminescence, 90 min; response scale: percent relative to full dopamine signal; also: potency is read from the fitted curve at half-maximal effect; % of control where 0% means no effect; nearly all actives have a fitted effect of over 70% in size
* marks the source's active call; other numbers are inactive results; ? = inconclusive; . = not tested or not shown. Unless noted, calls follow the shape of the dose curve; as a rule, active = well fitted activation curve with a large enough effect; inconclusive = small, poorly fitted or top-dose-only effect; inactive = flat fitted curve, though single readings scatter.

SMILES | D2 ag-1 | D2 ag-2 | D2 PAM-1 | D2 PAM-2 | D2 antagonist | D3 arrestin ag | D2 ag-3
O=c1c2cccnc2[nH]c(=S)n1CCCN1CCN(c2ccc(F)cc2)CC1 | 13 | 54* | -30 | -24 | 101* | 5% | 14%
CCOC(=O)C1CCCN(C(=O)Cn2nc(C)c3c(C)n(-c4ccccc4)nc3c2=O)C1 (stereo not given) | -3 | 25 | -6 | 3 | -7 | -10% | -7%
Cc1cc(=O)n2[nH]c(NC(=O)c3cccc(Cl)c3)nc2n1 | . | 0 | . | 2 | . | . | .
N#Cc1ccc(NC(=O)CN2CCN(c3ccccn3)CC2)cc1 | 48* | 77* | 21 | -30 | 68* | ? | 40µM*
Cn1c2c(c(=O)n(C)c1=O)C(C(F)(F)F)(C(F)(F)F)N=C(c1ccc(Cl)cc1)N2 | 4 | 5 | ? | 18 | 1 | ? | 1%
COc1ccc(OC)c(NC(=O)CS(=O)(=O)Cc2nc(-c3ccc(C)cc3)oc2C)c1 | . | -1 | . | -2 | . | . | .
CSCC[C@H](NC(=O)C1CCN(S(=O)(=O)c2ccc(C)cc2)CC1)C(=O)NC1CCS(=O)(=O)C1 (stereo not given in full) | -3 | 53* | -6 | -18 | 13 | -2% | -3%
CCOC(=O)C1CCCN(c2nc3c(S(=O)(=O)c4ccc(Br)cc4)nnn3c3ccsc23)C1 (stereo not given) | . | . | . | -2 | . | . | .
Cc1ccc(-c2nc(CS(=O)(=O)CC(=O)NCc3cccc(F)c3)c(C)o2)cc1 | 1 | . | -2 | 7 | 12 | . | .
CC(C)(C)CC(=O)Nc1nnc(CCc2ccccc2)s1 | 0 | 0 | -9 | 11 | 8 | . | .
O=C(c1[nH]c2ccccc2c1Sc1ccc(Cl)cc1)N1CCCCC1 | . | 1 | . | -8 | . | . | .
COc1ccccc1NC(=O)CSC1=Nc2ccccc2C2=NC(CCC(=O)NCc3cccs3)C(=O)N12 (stereo not given) | . | 0 | . | -13 | . | . | .
COc1ccccc1-c1cc(C(=O)NCc2ccc(Cl)cc2)no1 | -2 | . | -17 | . | . | . | .
O=C(OCCN1C(=O)c2cccc3c(N4CCOCC4)ccc(c23)C1=O)c1ccc(Cl)cc1 | -2 | 70* | -22 | -2 | 4 | 5% | 1%
CCN1CCN(c2ncnc3scc(-c4ccc(C)cc4)c23)CC1 | 110* | 70* | ? | -27 | 68* | 8% | 2.8µM*
CCN(CC)CCCn1c(=S)[nH]c2ncccc2c1=O | 4 | 50* | 8 | -16 | 48* | -6% | 6%
CCOc1cc(C)c(Cl)cc1S(=O)(=O)NCCOC | -1 | 59* | -4 | -18 | 32* | -8% | -3%
CN(C)CC(C)(C)CNC(=O)C1CCN(CCCc2ccccc2)CC1 | ? | 48* | 0 | 2 | 31* | 9% | 17%
Cc1cccc(-n2ncc3c(Nc4ccc(Oc5ccc(Cl)cc5)cc4)ncnc32)c1 | . | 1 | . | -11 | . | . | .
COC(=O)c1cc2c(ccn2-c2ccc(F)cc2)n1CC(C)C | -3 | 0 | -5 | 12 | 15 | . | .
O=C(CSc1ncnc2scc(-c3ccc(F)cc3)c12)c1ccc2c(c1)OCCO2 | 1 | 50* | -20 | 1 | 6 | 8% | 2%
COc1cc(OC)cc(C(=O)N[C@H](C(=O)Nc2ccccc2N2CCOCC2)C(C)C)c1 | -1 | 45* | -4 | -20 | 8 | -3% | -3%
COc1ccc(-c2cn3nc(SCC(=O)Nc4cc(C)cc(C)c4)ccc3n2)cc1 | . | -1 | . | -4 | . | . | .
COc1ccc(Nc2nc(N)nc(CSc3nc(C)cc(C)n3)n2)cc1 | -4 | . | 3 | 5 | . | . | .
CON/C=C(\C=Nc1ccc(Cl)cc1Cl)c1ncc(C(F)(F)F)cc1Cl | -2 | 1 | -3 | -5 | 19 | . | .
SMILES | D2 ag-1 | D2 ag-2 | D2 PAM-1 | D2 PAM-2 | D2 antagonist | D3 arrestin ag | D2 ag-3
CSCCC(NC(=O)COc1ccccc1)C(=O)N1CC(C)OC(C)C1 (stereo not given) | -2 | 0 | -1 | -4 | -14 | -6% | -2%
CC1(C)CC(=O)C(=Cc2cn(CCC#N)nc2-c2ccc(Cl)cc2)C(=O)C1 | 0 | 3 | -1 | 5 | 7 | . | .
O=C(c1cccs1)N1CCN(c2ccc(F)cc2)CC1 | -2 | 1 | -8 | 11 | -2 | . | .
CN(C)S(=O)(=O)c1ccc(C(=O)NCCSc2c(-c3ccc(Br)cc3)[nH]c3ccccc23)cc1 | . | 0 | . | 2 | . | . | .
Cc1ccc(/C=N/c2sc3c(c2C#N)CCCCC3)o1 | 14 | . | -3 | . | . | ? | 29%
CC(C)NC(=O)CCC(=O)N1Cc2ccccc2Oc2ncccc21 | . | . | . | 1 | . | . | .
COc1ccc(C(=O)O)cc1NC(=S)NC(=O)CSc1ccc(Cl)cc1 | 0 | -1 | 0 | 5 | 6 | -15% | -4%
O=C(CN1CCC(C(=O)c2ccc(F)cc2)CC1)Nc1ccc(F)cc1 | -2 | 0 | -34 | -25 | 10 | . | .
CS(=O)(=O)N1CCc2cc(C(=O)N3CCCCC3)ccc21 | 2 | 0 | -4 | -5 | 4 | . | .
Cc1ccc(C)c(Cn2c(SCC(=O)N(C)Cc3ccccc3)nc3ccccc32)c1 | . | 1 | . | -2 | . | . | .
CCN(Cc1ccccc1)C(=O)c1cnn(-c2ccc(F)cc2)c1-n1cccc1 | . | -1 | . | 3 | . | . | .
O=C(c1ccc([N+](=O)[O-])cc1)N1CCN(c2ccc(Nc3ccccc3)nn2)CC1 | . | 3 | . | -3 | . | . | .
COc1ccccc1N1CCN(CC(C)N(C(=O)C2CCCCC2)c2ccccn2)CC1 (stereo not given) | -1 | 40* | -13 | -23 | 82* | -21% | -2%
COc1ccc(C(=O)NCc2ccco2)cc1S(=O)(=O)N1CCOCC1 | -2 | 0 | -3 | -7 | 10 | . | .
Cc1ccc(F)cc1NC(=O)CN1CCN(c2ccccn2)CC1 | ? | 27 | -9 | -8 | 50* | 19% | ?
